HADH2 inh: blocks human hydroxyacyl-CoA dehydrogenase type II; Q99714; recombinant HADH2, NADH fluorescence, beta-hydroxybutyryl-CoA; Potency, µM (titrated, usually from 57.1 µM), for the others: at the highest dose activity change, negative = inhibition, hits mostly inhibitors; 3.4% of 73,000 active; note: nearly all actives have a fitted effect of over 60% in size
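Buffer 100 mM Tris-HCl pH 9.0/0.01% Tween-20; HADH2 20 nM; NAD+ 1 mM; beta-hydroxybutyryl-CoA 90 uM (all final). 15 min cpd preincubation, RT.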
PK Bst: pyruvate kinase (B. stearothermophilus) modulation; purified pyruvate kinase, luminescence ATP production; ribose 5-phosphate activator present at AC10; 1.2% of 51,000 active; Potency, µM; in the data active = potency below about 11 µM; inconclusive = mostly about 12 µM to 25 µM;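 the screen sought inhibitors and activators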;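 note: scaled between full activation by ribose 5 phosphate and full inhibition by luteolin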
FLuc inh: firefly luciferase inhibition | P08659 | purified firefly luciferase, luminescence, 8 min | Potency, µM (series often up to 57.1 µM), for the others: at the top dose activity change, negative = inhibition, hits mostly inhibitors | 2.2% of 72,000 active | AID 411; note: nearly all actives have a fitted effect of over 40% in size
Target sequence (P08659 whole entry, looked up): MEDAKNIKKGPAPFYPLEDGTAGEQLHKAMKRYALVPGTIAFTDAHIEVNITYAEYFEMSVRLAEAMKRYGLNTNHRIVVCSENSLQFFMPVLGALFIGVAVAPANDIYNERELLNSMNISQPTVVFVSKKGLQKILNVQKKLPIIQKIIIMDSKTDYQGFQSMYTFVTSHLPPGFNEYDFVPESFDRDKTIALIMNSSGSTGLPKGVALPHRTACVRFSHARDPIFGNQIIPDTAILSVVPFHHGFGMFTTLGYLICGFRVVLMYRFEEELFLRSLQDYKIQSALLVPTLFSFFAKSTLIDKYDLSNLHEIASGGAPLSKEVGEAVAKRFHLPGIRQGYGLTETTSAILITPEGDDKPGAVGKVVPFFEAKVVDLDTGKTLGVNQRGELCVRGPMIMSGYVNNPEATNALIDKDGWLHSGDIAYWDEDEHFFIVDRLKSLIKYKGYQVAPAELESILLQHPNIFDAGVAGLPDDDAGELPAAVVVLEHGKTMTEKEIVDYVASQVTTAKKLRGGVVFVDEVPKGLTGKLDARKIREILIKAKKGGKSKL
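Luminescence read-out after 8 min at room temperature; enzyme reaction used luciferin plus 10 uM ATP (linear range) in imidazole buffer pH 7.2 with KCl, MgCl2, Tween 20 and BSA. Each sample was run as a titration.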
ERK AVP block: vasopressin-driven ERK pathway inhibition. HEK293-V1b, vasopressin-stimulated pERK AlphaScreen. Potency, µM (highest dose often 57.5 µM), for inactives: top-dose activity, negative = inhibition, hits mostly inhibitors. 0.99% of 72,000 active. AID 995; note: nearly all actives have a fitted effect of over 55% in size
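HEK293 cells stably expressing V1b receptor, seeded overnight in 1% FBS, were treated with compounds for 30 min at 37C, then stimulated 5 min with 25 nM vasopressin; phospho-ERK read by AlphaScreen SureFire after lysis.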
ALOX15 inhib: 15-hLO (ALOX15) enzyme inhibition | purified 15hLO-1, xylenol orange hydroperoxide absorbance | P16050 | 1.4% of 74,000 active | Potency, µM (series often up to 57.1 µM), inactives show top-dose activity change, negative = inhibition, actives largely listed as inhibitors; note: nearly all actives have a fitted effect of over 55% in size
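Readout: Fe(III)-xylenol orange absorbance, 573-to-405 nm ratio as reaction progress. Enzyme 40 nM purified human 15hLO-1, substrate 50 uM arachidonic acid, 6 min RT after 15 min compound preincubation; Hepes pH 7.5 buffer with Triton X-100.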
HSD17B inhib: blocks hydroxysteroid 17-beta dehydrogenase activity; Q99714; recombinant HSD17B10, NADH fluorescence kinetic; Potency, µM (titrated, usually from 57.1 µM), without a hit: at the top dose activity change, negative = inhibition, usual class: inhibitors; 7.6% of 75,000 active; AID 893;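 note: the protocol describes HADH2 (HSD17B10) and not the HSD17B4 of the title; nearly all actives have a fitted effect of over 70% in size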
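20 nM HADH2, pH 9.0 Tris/Tween; cpd preinc 15 min RT; start w/ 1 mM NAD+ + 90 uM b-hydroxybutyryl-CoA; kinetic fluor ex360/em450 q30s x 4 min; delta last-first.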
Numbers without * were called inactive; [ ] = remark or other dose. An excerpt weighted towards active compounds, which were near 11% of everything screened. Unless noted, calls come from the whole dose curve; as a rule, active = well fitted curve in the direction sought with a large enough effect; inconclusive = small, poorly fitted or top-dose-only effect, or another doubt; inactive = no such curve, though single readings can be large; an effect the other way counts as inactive or inconclusive. Unless noted, % is set by controls: 0 for no effect and ±100 for the full control effect; potency is the fitted concentration of half-maximal effect.

How did COc1cccc(-c2ccc3ncnc(NCc4cccs4)c3c2)c1 do in these assays?
HADH2 inh: 1%; FLuc inh: 0%[2.29 µM]; ERK AVP block: 16µM*; ALOX15 inhib: 3%; HSD17B inhib: inconclusive

Results for CCOC(=O)c1ccc2[nH]cc(C(C)=O)c(=O)c2c1 ?
HADH2 inh: inconclusive; PK Bst: >57; FLuc inh: -4%; ERK AVP block: 22%; ALOX15 inhib: 6%; HSD17B inhib: 25µM*

What do the screens show for `O=C(O)CCCN1CCCCC1`?
HADH2 inh: 3%[11.4 µM]; FLuc inh: 2%[11.4 µM]; ERK AVP block: 4%[11.5 µM]; ALOX15 inhib: 1%[11.4 µM]; HSD17B inhib: 7%[11.4 µM]

Results for O=C1CCCC/C1=C\Nc1ccccc1C(=O)O ?
HADH2 inh: inconclusive; PK Bst: >57; FLuc inh: -1%; ERK AVP block: -1%; ALOX15 inhib: 1%; HSD17B inhib: 32µM*

Results for CCCCn1c(=NC(=O)c2cccnc2)c(C(=O)OCC)cc2c(=O)n3ccccc3nc21 ?
HADH2 inh: 16µM*; PK Bst: >57; FLuc inh: 5%; ERK AVP block: 18%; ALOX15 inhib: -5%; HSD17B inhib: 13µM*

What do the screens show for `COc1ccc2[nH]cc(CCNc3ccnc(-c4ccc5c(c4)OCO5)n3)c2c1`?
HADH2 inh: inconclusive; FLuc inh: 0%[2.29 µM]; ERK AVP block: 32µM*; ALOX15 inhib: inconclusive; HSD17B inhib: inconclusive

What do the screens show for `CC(c1ccccc1)C1C(C#N)=C(N)SC(N)=C1C#N` (stereo not given)?
HADH2 inh: inconclusive; PK Bst: >57; FLuc inh: -6%; ERK AVP block: -10%; ALOX15 inhib: -13%; HSD17B inhib: -4%

What do the screens show for `Cc1cc(C(=O)O)ccc1[C@H](N)C(=O)O`?
HADH2 inh: 7%; FLuc inh: 0%; ERK AVP block: 3%; ALOX15 inhib: -5%[25.6 µM]; HSD17B inhib: -6%

What do the screens show for `Cc1c(C(=O)Nc2ccc(N3CCOCC3)cc2)oc2ccccc12`?
HADH2 inh: 2%; PK Bst: inconclusive; FLuc inh: 2.5µM*; ERK AVP block: -27%; ALOX15 inhib: -7%; HSD17B inhib: -9%

How did Nc1nnc(N2CCc3ccccc32)s1 do in these assays?
HADH2 inh: -24%; FLuc inh: inconclusive; ERK AVP block: 16µM*; ALOX15 inhib: 11%; HSD17B inhib: -13%

Results for COc1cccc(NC(=O)Cc2c(O)c3ccccc3[nH]c2=O)c1 ?
HADH2 inh: inconclusive; PK Bst: >57; FLuc inh: -2%; ERK AVP block: -1%; ALOX15 inhib: 3%; HSD17B inhib: 32µM*

How did CC1(C)Cc2nc(N3CCOCC3)c(C#N)cc2CO1 do in these assays?
HADH2 inh: 20µM*; PK Bst: >57; FLuc inh: -2%; ERK AVP block: inconclusive; ALOX15 inhib: -1%; HSD17B inhib: 32µM*

Results for COc1ccc2[nH]c(=O)c(CN(C3CCCCC3)C(c3nnnn3Cc3ccco3)C(C)C)cc2c1 (stereo not given) ?
HADH2 inh: -20%; PK Bst: >57; FLuc inh: -14%; ERK AVP block: -18%; ALOX15 inhib: 16µM*; HSD17B inhib: inconclusive

How did COCCNc1ncnc2ccc(-c3ccccc3C(F)(F)F)cc12 do in these assays?
HADH2 inh: inconclusive; FLuc inh: 0%[2.29 µM]; ERK AVP block: inconclusive; ALOX15 inhib: 25µM*; HSD17B inhib: inconclusive

How did CO[C@H]1COC(=O)C/C=C\[C@H](C)[C@@H](OC)COC(=O)[C@H](C)COC(=O)C/C=C\[C@@H]1C do in these assays?
HADH2 inh: 0%[11.4 µM]; FLuc inh: -1%[11.4 µM]; ERK AVP block: -5%[11.5 µM]; ALOX15 inhib: 5%[11.4 µM]; HSD17B inhib: 1%[11.4 µM]

What do the screens show for `Cc1cc(C(=O)CSC(=S)SC(C)(C)C)ccc1Cl`?
HADH2 inh: -7%[11.4 µM]; FLuc inh: -8%[11.4 µM]; ERK AVP block: 8%[11.5 µM]; ALOX15 inhib: -2%[11.4 µM]; HSD17B inhib: 4%[11.4 µM]

What do the screens show for `O=c1oc2ccccc2c(N2CCCCC2)c1CN1CCCCC1`?
HADH2 inh: inconclusive; PK Bst: >57; FLuc inh: 1%; ERK AVP block: -6%; ALOX15 inhib: 12%; HSD17B inhib: -25%

Results for CCOc1ccc(OCC(=O)c2c(O)c3ccccc3oc2=O)cc1 ?
HADH2 inh: inconclusive; PK Bst: >57; FLuc inh: -1%; ERK AVP block: 50%; ALOX15 inhib: 16µM*; HSD17B inhib: 16µM*

Results for CCC(CC)C(=O)NCc1ccc2c(c1)cc(C)n2C ?
HADH2 inh: 3%; PK Bst: >57; FLuc inh: -2%; ERK AVP block: 12%; ALOX15 inhib: -9%; HSD17B inhib: 6%

How did CCOC(=O)CSc1nnc(-c2ccc(S(=O)(=O)N3CCOCC3)cc2)n1-c1ccccc1 do in these assays?
HADH2 inh: -21%; PK Bst: >57; FLuc inh: 4%; ERK AVP block: -14%; ALOX15 inhib: -5%; HSD17B inhib: 20µM*

What do the screens show for `CCN(CC(=O)O)CC(=O)O`?
HADH2 inh: 9%[11.4 µM]; FLuc inh: 0%[11.4 µM]; ERK AVP block: -2%[11.5 µM]; ALOX15 inhib: 17%[11.4 µM]; HSD17B inhib: 6%[11.4 µM]

How did Cc1ccc(Oc2ccc(NC(=O)c3ccco3)cc2)cc1 do in these assays?
HADH2 inh: -7%; FLuc inh: -18%; ERK AVP block: inconclusive; ALOX15 inhib: inconclusive; HSD17B inhib: -8%

Results for COc1ccccc1CN1CC[C@@]2(CCCN(S(C)(=O)=O)C2)C1 ?
HADH2 inh: -3%; FLuc inh: 0%[11.4 µM]; ERK AVP block: 15%; ALOX15 inhib: -8%; HSD17B inhib: 5%

How did N=c1c[n+](N2CCOCC2)[n-]o1 do in these assays?
HADH2 inh: inconclusive; PK Bst: >26; FLuc inh: 4%[25.5 µM]; ERK AVP block: 12%; ALOX15 inhib: -8%; HSD17B inhib: 13µM*

What do the screens show for `CCc1c(C)c2c(C)nn(-c3ccccc3)c2[nH]c1=O`?
HADH2 inh: -8%[11.4 µM]; FLuc inh: 0%; ERK AVP block: -5%; ALOX15 inhib: -1%[11.4 µM]; HSD17B inhib: inconclusive

Results for O=C(CSCc1ccccc1Cl)N1CCN(c2ccccn2)CC1 ?
HADH2 inh: -1%; PK Bst: >57; FLuc inh: -1%; ERK AVP block: 11%; ALOX15 inhib: -2%; HSD17B inhib: 32µM*

Compound activity (PubChem BioAssay)
